Values joined by “and” are separate entries in the source; they are usually repeats but may differ in a detail not shown here. Equal entries are not always repeated. Records with an inconclusive call do not appear. The source holds several records for some structures; these can differ, active in one and inactive in another. Active and inactive are the calls of the source. Unless noted, calls come from the whole dose curve.
How the values were obtained:
[1] = Validation screen for inhibitors of Lassa infection (AID 463096); note: potency is the fitted concentration of half-maximal effect
[2] = qHTS for Inhibitors of the Functional Ribonucleoprotein Complex (vRNP) of Lassa (LASV) Arenavirus: LASV Primary Screen - GLuc reporter signal (AID 1347082; calls by dose curve; tested in HEK293 reporter line; note: series mostly up to about 57 µM; % is set by controls: 0 for no effect and ±100 for the full control effect; nearly all actives have a fitted effect of over 60% in size)
[3] = qHTS for Inhibitors of the Functional Ribonucleoprotein Complex (vRNP) of Lassa (LASV) Arenavirus: Viability assay - alamar blue signal for LASV Primary Screen (AID 1347083; calls by dose curve; tested in HEK293 reporter line; note: series mostly up to about 57 µM; % is set by controls: 0 for no effect and ±100 for the full control effect; nearly all actives have a fitted effect of over 80% in size)
[4] = qHTS for Inhibitors of the Functional Ribonucleoprotein Complex (vRNP) of Lymphocytic Choriomeningitis Arenaviruses (LCMV): Viability assay - alamar blue signal for LCMV Primary Screen (AID 1347085; calls by dose curve; tested in HEK293 reporter line; note: series mostly up to about 57 µM; % is set by controls: 0 for no effect and ±100 for the full control effect; nearly all actives have a fitted effect of over 80% in size)
[5] = target: Nucleoprotein (Lymphocytic choriomeningitis virus (strain Armstrong)) (UniProt P09992); assay: qHTS for Inhibitors of the Functional Ribonucleoprotein Complex (vRNP) of Lymphocytic Choriomeningitis Arenaviruses (LCMV): LCMV Primary Screen - GLuc reporter signal (AID 1347086); note: series mostly up to about 57 µM; % is set by controls: 0 for no effect and ±100 for the full control effect; nearly all actives have a fitted effect of over 70% in size
Nucleoprotein (Lymphocytic choriomeningitis virus (strain Armstrong)), sequence (P09992 whole entry, looked up): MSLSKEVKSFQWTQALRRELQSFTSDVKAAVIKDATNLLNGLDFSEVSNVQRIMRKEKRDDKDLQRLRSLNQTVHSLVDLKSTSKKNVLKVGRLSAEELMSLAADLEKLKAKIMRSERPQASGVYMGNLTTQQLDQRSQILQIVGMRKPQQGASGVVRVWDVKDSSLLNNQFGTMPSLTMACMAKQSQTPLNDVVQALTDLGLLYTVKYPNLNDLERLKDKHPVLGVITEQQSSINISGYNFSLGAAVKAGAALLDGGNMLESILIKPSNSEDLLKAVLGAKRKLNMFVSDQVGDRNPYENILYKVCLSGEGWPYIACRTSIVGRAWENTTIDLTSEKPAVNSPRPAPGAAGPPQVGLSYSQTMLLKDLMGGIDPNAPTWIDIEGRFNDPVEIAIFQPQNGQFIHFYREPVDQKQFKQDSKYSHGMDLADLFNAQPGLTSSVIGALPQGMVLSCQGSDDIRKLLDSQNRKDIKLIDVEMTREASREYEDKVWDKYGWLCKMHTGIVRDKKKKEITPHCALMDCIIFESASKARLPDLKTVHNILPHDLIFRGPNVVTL

[6] = target: Alpha-galactosidase (Coffea arabica) (UniProt Q42656); assay: Counterscreen for Glucocerebrosidase Inhibitors: qHTS Assay for Coffee Bean alpha-Galactosidase at pH 4.5 (AID 957; active = well fitted curve in the direction sought with a large enough effect; an effect the other way counts as inactive or inconclusive;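 note: series mostly up to about 77 µM; plate controls were enzyme alone for no effect and no enzyme for full effect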)
Alpha-galactosidase (Coffea arabica), sequence (Q42656 whole entry, looked up): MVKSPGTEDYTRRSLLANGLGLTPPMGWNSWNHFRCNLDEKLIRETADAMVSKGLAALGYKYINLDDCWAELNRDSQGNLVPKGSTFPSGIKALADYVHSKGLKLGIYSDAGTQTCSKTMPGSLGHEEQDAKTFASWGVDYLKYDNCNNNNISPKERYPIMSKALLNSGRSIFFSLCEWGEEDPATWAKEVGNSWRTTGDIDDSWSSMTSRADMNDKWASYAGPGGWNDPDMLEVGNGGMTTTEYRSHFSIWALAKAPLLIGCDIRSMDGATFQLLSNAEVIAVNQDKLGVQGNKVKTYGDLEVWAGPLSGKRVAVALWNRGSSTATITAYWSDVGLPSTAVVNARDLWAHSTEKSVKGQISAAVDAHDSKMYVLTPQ
In short: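 Fluorogenic qHTS at pH 4.5 (citrate buffer with Tween-20): 2 nM enzyme, 80 uM 4-MU-alpha-galactoside substrate, compound titrated 0.7 nM to 77 uM, 20 min room temperature. Glycine/NaOH stop; 4-MU read Ex 365/Em 440; Hill-equation AC50 against no-enzyme and enzyme controls.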

[7] = target: Alpha-galactosidase (Coffea arabica) (UniProt Q42656); assay: Counterscreen for Glucocerebrosidase Inhibitors: qHTS Assay for Coffee Bean alpha-Galactosidase at pH 5.9 (AID 998; active = well fitted curve in the direction sought with a large enough effect; an effect the other way counts as inactive or inconclusive;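 note: plate controls were uninhibited enzyme for no effect and no-enzyme basal signal for full effect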)
In short: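 In 50 mM citric acid pH 5.9 with 0.005% Tween-20, coffee bean enzyme hydrolyses 80 uM 4-MU alpha-D-galactopyranoside over 20 min at RT. Activity is normalized to controls; AC50 comes from Hill-modelled concentration-response data.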

[8] = target: Chromobox protein homolog 1 (Homo sapiens) (UniProt P83916); assay: qHTS Validation Assay for Inhibitors of HP1-beta Chromodomain Interactions with Methylated Histone Tails (AID 488953; active = well fitted curve in the direction sought with a large enough effect; an effect the other way counts as inactive or inconclusive; note: nearly all actives have a fitted effect of over 50% in size; note: potency is the fitted concentration of half-maximal effect)
Chromobox protein homolog 1 (Homo sapiens), sequence (P83916 whole entry, looked up): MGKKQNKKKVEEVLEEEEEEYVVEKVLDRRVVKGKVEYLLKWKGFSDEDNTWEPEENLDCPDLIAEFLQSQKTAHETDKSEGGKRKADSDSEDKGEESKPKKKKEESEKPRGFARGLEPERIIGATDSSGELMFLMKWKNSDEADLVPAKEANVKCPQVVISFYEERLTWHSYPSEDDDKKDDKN
In short: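 AlphaScreen proximity signal from streptavidin donor and nickel chelate acceptor beads (final 10 ug/mL) after 30 min dark incubation. Compounds had 30 min at room temperature with preformed complex of 50 nM HP1-beta and 50 nM b-H3(1-18)K9me3 in PBS pH 7.4 with 0.01% Tween-20.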

[9] = Inducers of the Endoplasmic Reticulum Stress Response (ERSR) in human glioma: Validation (AID 504836; active = well fitted curve in the direction sought with a large enough effect; an effect the other way counts as inactive or inconclusive; note: 0% is about no effect)
In short: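 Stably transfected U87-MG human glioma cells carrying a GRP78-based luminescent sensor were seeded at 1000 cells/well, pin-dosed with compounds and incubated 16 h. Luciferase reagent was then added, and end-point luminescence was read after 10 min at room temperature.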

[10] = target: Arylsulfatase A (Homo sapiens) (UniProt P15289); assay: qHTS screen for enhancers of Arylsulfatase A (ASA1): LOPAC Validation Assay (AID 720538; active = well fitted curve in the direction sought with a large enough effect; an effect the other way counts as inactive or inconclusive)
Arylsulfatase A (Homo sapiens), sequence (P15289 whole entry, looked up): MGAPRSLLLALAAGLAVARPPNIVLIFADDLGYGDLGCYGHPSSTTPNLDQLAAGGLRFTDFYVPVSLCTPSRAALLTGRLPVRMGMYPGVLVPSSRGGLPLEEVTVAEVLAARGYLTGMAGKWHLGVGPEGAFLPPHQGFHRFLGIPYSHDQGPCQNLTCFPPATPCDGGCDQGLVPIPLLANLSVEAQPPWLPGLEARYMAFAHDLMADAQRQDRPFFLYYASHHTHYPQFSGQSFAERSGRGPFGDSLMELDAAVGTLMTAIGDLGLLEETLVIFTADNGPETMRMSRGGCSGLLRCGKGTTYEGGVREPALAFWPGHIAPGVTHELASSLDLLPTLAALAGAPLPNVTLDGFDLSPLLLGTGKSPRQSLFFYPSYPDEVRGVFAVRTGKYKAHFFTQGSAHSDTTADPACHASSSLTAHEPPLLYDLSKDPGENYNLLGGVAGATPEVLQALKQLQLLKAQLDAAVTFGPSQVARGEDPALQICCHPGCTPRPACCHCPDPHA
In short: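 SV40-transformed skin fibroblasts from an MLD patient (ASA-I179S) were treated with compounds for 48h at 37 degree C, then lysed with 0.5mM pNCS final substrate for 14h at room temperature; NaOH stop, fluorescence read (Ex=525 nm; Em=598 nm).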

[11] = Cell Viability - BJ (AID 421); conditions: BJ fibroblast viability, qHTS;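 note: potency is the fitted concentration of half-maximal effect; cells exposed to compound for 40 hours at 37 °C before readout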
In short: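 Luminescent ATP signal (CellTiter-Glo, 20 min at room temperature) served as the read-out of viable BJ cells after 40 hours of compound treatment. Responses were scaled between DMSO and 100 uM tamoxifen, and AC50 values were obtained by Hill modeling.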

[12] = MultiTox-Fluor Cytotoxicity Assay - LYMP1-003 - Dead Cells (AID 961; active = well fitted curve in the direction sought with a large enough effect; an effect the other way counts as inactive or inconclusive;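 note: 0% = DMSO and 100% = tetraoctylammonium bromide; nearly all actives have a fitted effect of over 70% in size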)
In short: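 Human lymphoblastoid LYMP1-003 cells (2500/well) were treated with compounds for 16 hr at 37 C in complete medium. Dead-cell protease release was read by bis-AAF-R110 fluorescence (Ex/Em 485/520). AC50 came from Hill fits, normalized to DMSO and 15 uM tetraoctylammonium bromide.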

[13] = qHTS assay for small molecule agonists of the antioxidant response element (ARE) signaling pathway (AID 651741; active = well fitted activation curve with a large enough effect in the signal ratio; the % refers to the signal ratio; note: potency is the fitted concentration of half-maximal effect; for activation: % of control where 0% means no effect)
In short: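 Reporter: beta-lactamase under ARE, stably in HepG2. Exposure: 16 h, 37 C, compounds delivered in DMSO by pin tool after 5 h cell preincubation. Readout: FRET substrate fluorescence after 2 h at RT.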

[14] = qHTS assay for small molecule agonists of the antioxidant response element (ARE) signaling pathway measured by Nrf2-dependant transcriptional activity - cell viability counter screen (AID 720653; active = well fitted curve in the direction sought with a large enough effect in the repeat runs; an effect the other way counts as inactive or inconclusive; note: % is set by controls: 0 for no effect and ±100 for the full control effect); conditions: ARE-bla HepG2 viability, CellTiter-Glo ATP luminescence, 16 h; max response: stronger effect = lower value
In short: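 ARE-bla HepG2 cells (2,000/well) rested 5 hrs at 37C/5% CO2, then exposed to compounds in DMSO for 16 hrs. Viability was read in the same wells as intracellular ATP by luminescence, 30 min at room temperature after reagent addition.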

[15] = target: M-phase phosphoprotein 8 (Homo sapiens) (UniProt Q99549); assay: qHTS Validation Assay for Inhibitors for MPP8 Chromodomain Interactions with Methylated Histone Tails (AID 488949; active = well fitted curve in the direction sought with a large enough effect; an effect the other way counts as inactive or inconclusive; note: nearly all actives have a fitted effect of over 55% in size; note: potency is the fitted concentration of half-maximal effect)
M-phase phosphoprotein 8 (Homo sapiens), sequence (Q99549 whole entry, looked up): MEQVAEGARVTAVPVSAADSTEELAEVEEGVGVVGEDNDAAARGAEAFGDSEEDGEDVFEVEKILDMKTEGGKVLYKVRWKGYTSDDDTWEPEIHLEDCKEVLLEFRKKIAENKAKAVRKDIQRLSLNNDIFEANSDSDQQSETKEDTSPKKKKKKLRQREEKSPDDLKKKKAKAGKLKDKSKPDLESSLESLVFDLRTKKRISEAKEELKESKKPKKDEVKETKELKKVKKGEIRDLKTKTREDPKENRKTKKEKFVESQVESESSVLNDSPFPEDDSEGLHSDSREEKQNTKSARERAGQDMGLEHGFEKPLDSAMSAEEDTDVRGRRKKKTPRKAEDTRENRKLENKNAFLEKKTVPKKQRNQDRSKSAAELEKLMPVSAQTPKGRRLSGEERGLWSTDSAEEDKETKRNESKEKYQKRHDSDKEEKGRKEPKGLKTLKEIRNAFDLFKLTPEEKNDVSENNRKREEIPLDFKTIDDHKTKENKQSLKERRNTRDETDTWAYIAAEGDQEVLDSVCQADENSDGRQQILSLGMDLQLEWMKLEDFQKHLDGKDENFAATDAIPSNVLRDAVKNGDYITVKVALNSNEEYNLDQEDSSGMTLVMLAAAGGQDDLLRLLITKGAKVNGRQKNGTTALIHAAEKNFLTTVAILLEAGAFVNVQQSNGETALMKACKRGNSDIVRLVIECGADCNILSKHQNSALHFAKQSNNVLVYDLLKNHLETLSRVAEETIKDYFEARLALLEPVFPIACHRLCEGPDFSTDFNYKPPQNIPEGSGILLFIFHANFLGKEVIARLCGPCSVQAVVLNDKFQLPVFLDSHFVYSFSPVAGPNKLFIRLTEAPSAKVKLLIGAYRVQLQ
In short: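 MPP8 (50 nM) was preincubated with biotinylated H3(1-18)K9me3 peptide (50 nM) in PBS pH 7.4, 0.01% Tween-20 for 30 min at room temperature, then with compounds for 30 min; binding was detected by AlphaScreen.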

COc1cccc(OC)c1OCCNCC1CSc2ccccc2O1 (stereo not drawn)
inactive: Potency [1] | Potency [2] | Potency [3] | Potency [4] | Potency [5]

NC(Cc1cccc(-c2ccccc2CP(=O)(O)O)c1)C(=O)O (stereo not drawn)
inactive: Potency [1] | Potency [2] | Potency [3] | Potency [4] | Potency [5]

O=C(O)CCC(=O)N1CCCC1C(=O)O (stereo not drawn)
inactive: Potency [1] | Potency [2] | Potency [3] | Potency [4] | Potency [5]

CC(=O)C(C)=O
inactive: outcome [6] | outcome [7] | Potency [1] | Potency [8] | outcome [9] | Potency [10] | Potency [2] | Potency [3] | Potency [4] | Potency [5]

Cn1ccnc1
inactive: outcome [6] | outcome [7] | Potency [1] | Potency [2] | Potency [3] | Potency [4] | Potency [5]

CCOC(=O)c1ccccc1N
inactive: Potency [11] > 92 µM | Potency [12] | Potency [13] | max response [14] 3.82% | Potency [2] | Potency [3] | Potency [4] | Potency [5]

Nc1nc2ccc(Cl)cc2c2nc(-c3ccco3)nn12
50.1 µM (active) and inactive: Potency [15]
inactive: outcome [6] | outcome [7] | Potency [1] | outcome [9] | Potency [10] | Potency [2] | Potency [3] | Potency [4] | Potency [5]

CCCCC/C=C\CC(O)/C=C/c1cccc(CC(O)CCCCO)n1 (stereo not drawn)
inactive: Potency [1] | outcome [9] | Potency [2] | Potency [3] | Potency [4] | Potency [5]

CN1[C@@H](CC(=O)c2ccccc2)CCC[C@H]1C[C@H](O)c1ccccc1
inactive: Potency [1] | Potency [15] | outcome [9] | Potency [10] | Potency [2] | Potency [3] | Potency [4] | Potency [5]

C=C/C(C)=C/[C@@]1(C)SC(=O)C(C)=C1O
inactive: Potency [1] | Potency [2] | Potency [3] | Potency [4] | Potency [5]

Nc1ncnc2c1ncn2C1CCCO1 (stereo not drawn)
inactive: Potency [1] | outcome [9] | Potency [2] | Potency [3] | Potency [4] | Potency [5]

O=C1C2C=CC=CC2=NC(=S)N1CCN1CCC(=C(c2ccc(F)cc2)c2ccc(F)cc2)CC1 (stereo not drawn)
inactive: Potency [1] | Potency [2] | Potency [3] | Potency [4] | Potency [5]

O=c1oc(Cl)c(Cl)c2ccccc12
active: Potency [8] 39.8 µM
25.1 µM (active) and inactive: Potency [15]
inactive: outcome [6] | outcome [7] | outcome [9] | Potency [2] | Potency [3] | Potency [4] | Potency [5]

COc1cc(C(O)CO)ccc1O (stereo not drawn)
inactive: Potency [1] | outcome [9] | Potency [2] | Potency [3] | Potency [4] | Potency [5]

CC1CCN(CC[C@H]2CCCN2S(=O)(=O)c2cccc(O)c2)CC1
inactive: Potency [1] | outcome [9] | Potency [2] | Potency [3] | Potency [4] | Potency [5]

CC1=C(C(=O)O)N2C(=O)[C@@H](NC(=O)C(N)c3ccccc3)[C@H]2SC1 (stereo partly drawn)
inactive: Potency [1] | Potency [2] | Potency [3] | Potency [4] | Potency [5]

N[C@@H](Cc1ccc(F)cc1)C(=O)O
inactive: Potency [1] | Potency [2] | Potency [3] | Potency [4] | Potency [5]

O=C(O)CNC(=O)C(CS)Cc1ccccc1 (stereo not drawn)
inactive: Potency [1] | Potency [15] | outcome [9] | Potency [10] | Potency [2] | Potency [3] | Potency [4] | Potency [5]

C[C@@H](CN1CCC(Cc2ccccc2)CC1)[C@@H](O)c1ccc(O)cc1
inactive: Potency [1] | outcome [9] | Potency [2] | Potency [3] | Potency [4] | Potency [5]

c1ccc(Nc2ccc3ccccc3c2)cc1
active: Potency [13] 42.2 µM and 54.5 µM
inactive: Potency [11] > 92 µM | Potency [12] | max response [14] -8.38% and -2.45% | Potency [2] | Potency [3] | Potency [4] | Potency [5]

Brc1c(Br)c(Br)c2n[nH]nc2c1Br
inactive: outcome [6] | outcome [7] | Potency [1] | Potency [15] | Potency [8] | outcome [9] | Potency [2] | Potency [3] | Potency [4] | Potency [5]

O=c1cc(O)cc(/C=C/c2ccc(O)c(O)c2)o1
inactive: Potency [1] | Potency [2] | Potency [3] | Potency [4] | Potency [5]

NC1C=CC=C(C(=O)O)C1 (stereo not drawn)
inactive: Potency [1] | outcome [9] | Potency [2] | Potency [3] | Potency [4] | Potency [5]

OC[C@H]1NC[C@@H](O)[C@@H]1O
inactive: Potency [1] | outcome [9] | Potency [2] | Potency [3] | Potency [4] | Potency [5]

CC(=O)/C=C/c1ccccc1
inactive: Potency [11] > 92 µM | Potency [12] | Potency [13] | max response [14] -6.98% | Potency [2] | Potency [3] | Potency [4] | Potency [5]

CC(C)(C)c1ccc(S(=O)(=O)/C=C/C#N)cc1
inactive: Potency [2] | Potency [3] | Potency [4] | Potency [5]
active: Potency [1] 11.2 µM

CCCCS(=N)(=O)CC[C@H](N)C(=O)O (stereo partly drawn)
inactive: Potency [1] | Potency [2] | Potency [3] | Potency [4] | Potency [5]

C=CCN1CCc2c(cc(O)c(O)c2Cl)C(c2ccccc2)C1 (stereo not drawn)
inactive: Potency [1] | outcome [9] | Potency [2] | Potency [3] | Potency [4] | Potency [5]

COc1ccc2c(c1)CCC1C2CC[C@@]2(C)C1CC[C@@H]2NCCCCCCN1C(=O)C=CC1=O (stereo partly drawn)
active: Potency [8] 50.1 µM
inactive: Potency [1] | Potency [15] | outcome [9] | Potency [2] | Potency [3] | Potency [4] | Potency [5]

COc1cccc(OC)c1OCCNCC1COc2ccccc2O1 (stereo not drawn)
inactive: Potency [1] | outcome [9] | Potency [2] | Potency [3] | Potency [4] | Potency [5]

c1ccc2c(c1)-c1cccc3cccc-2c13
inactive and 30.6 µM (active): Potency [13]
inactive: Potency [11] > 92 µM | Potency [12] | max response [14] -12% and 0.837% | Potency [2] | Potency [3] | Potency [4] | Potency [5]

O=C(/C=C/c1ccc(O)c(O)c1)OCCc1ccccc1
inactive: Potency [1] | Potency [2] | Potency [3] | Potency [4] | Potency [5]

CCNC(=O)[C@H]1O[C@@H](n2cnc3c(N)nc(NCCc4ccc(CCC(=O)O)cc4)nc32)[C@H](O)[C@H]1O
inactive: Potency [1] | Potency [2] | Potency [3] | Potency [4] | Potency [5]

O=C(O)CCCC[C@@H]1CCSS1
inactive: Potency [1] | outcome [9] | Potency [2] | Potency [3] | Potency [4] | Potency [5]

Nc1nc2[nH]c(=O)cnc2c(=O)[nH]1
inactive: outcome [6] | outcome [7] | Potency [1] | outcome [9] | Potency [2] | Potency [3] | Potency [4] | Potency [5]
active: Potency [8] 0.0095 µM

O=C(O)[C@H]1NCCC[C@H]1C(=O)O
inactive: Potency [1] | outcome [9] | Potency [2] | Potency [3] | Potency [4] | Potency [5]

CC1=C(C(=O)O)N2C(=O)[C@@H](NC(=O)C(N)C3=CCC=CC3)[C@H]2SC1 (stereo partly drawn)
inactive: Potency [1] | outcome [9] | Potency [2] | Potency [3] | Potency [4] | Potency [5]

Reference: PubChem BioAssay (NCATS)
